TDP1 cell CPT: DT40-hTDP1 cell growth loss with CPT | chicken DT40 Tdp1-/-;hTDP1 cells + 20 nM CPT, ATP luminescence, 48 h | Potency, µM (doses to about 46.2 µM), inactives show top-dose activity change, negative = growth inhibition, actives largely listed as inhibitors | hit rate 12% among 420,000; also: potency is read from the fitted curve at half-maximal effect; % is scaled to controls: 0 for no effect and ±100 for the full control effect; nearly all actives have a fitted effect of over 55% in size
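Chicken DT40 Tdp1-/- cells complemented with human TDP1, 400 cells/well, exposed to compounds plus 20 nM camptothecin for at least 48 h at 37 C; viability read as ATP content by CellTiter-Glo luminescence.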
IL1B secr inh: inhibitors of inflammasome signaling (IL-1 beta secretion); THP-1 LPS/ATP IL-1B secretion, AlphaLISA, 16 h; hits give low values; activity change, % at 57.5 µM; hit rate 4.7% among 360,000; AID 743279; in the data active = activity change below about -50%; inconclusive = mostly about -30% to -49%; also: % is scaled to controls: 0 for no effect and ±100 for the full control effect
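THP-1 cells pretreated 1 hr with compounds (up to 57.5 uM final), then stimulated with LPS (250 ng/mL final) plus ATP (1.25 mM final); secreted IL-1B measured by AlphaLISA after 16 hr, decreased signal indicating inhibition.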
HepG2 viability: counter-screen for TGF-b inhibitors: cytotoxicity in HepG2 cells. HepG2 CAGA-GFP viability, ATP luminescence, 18 h. Potency, µM (top dose mostly 46.1 µM), without a hit: at the highest dose activity change, negative = cytotoxicity, hits mostly cytotoxic. hit rate 0.76% among 410,000. AID 588856; also: potency is read from the fitted curve at half-maximal effect
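HepG2 CAGA-GFP cells (1000/well, DMEM with 1% FBS) received compound, then TGF-beta at 500 pg/mL final, and were incubated 18 hours at 37 degrees C. Viability was read by CellTiter-Glo luminescence. Media-only wells were set as complete cell-killing and DMSO as no toxicity.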
TGFb inhibitor: inhibitors of TGF-b signaling; HepG2 CAGA-GFP TGF-b/SMAD3 reporter, GFP fluorescence, 18 h; TGF-beta stimulated, 500 pg/mL final; Potency, µM (titrated, usually from 46.1 µM), without a hit: at the highest dose activity, negative = inhibition, usual class: inhibitors; hit rate 1.2% among 410,000; AID 588855; also: potency is read from the fitted curve at half-maximal effect; % is scaled to controls: 0 for no effect and ±100 for the full control effect; nearly all actives have a fitted effect of over 65% in size
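Per well, imaged GFP fluorescence of HEPG2 CAGA-GFP cells gives the signal; cells get compound, then TGF-beta (500 pg/mL final), 18 h at 37 degrees C; %Activity versus -TGF-beta and +DMSO controls.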
TDP1 block: blocks human tyrosyl-DNA phosphodiesterase 1. Potency, µM (top dose mostly 130 µM), for inactives: top-dose activity change, negative = inhibition, hits mostly inhibitors. hit rate 0.28% among 350,000. recombinant TDP1, AlphaScreen DNA substrate cleavage. Q9NUW8; also: potency is read from the fitted curve at half-maximal effect; % is scaled to controls: 0 for no effect and ±100 for the full control effect; nearly all actives have a fitted effect of over 40% in size
Target sequence (Q9NUW8 whole entry, looked up): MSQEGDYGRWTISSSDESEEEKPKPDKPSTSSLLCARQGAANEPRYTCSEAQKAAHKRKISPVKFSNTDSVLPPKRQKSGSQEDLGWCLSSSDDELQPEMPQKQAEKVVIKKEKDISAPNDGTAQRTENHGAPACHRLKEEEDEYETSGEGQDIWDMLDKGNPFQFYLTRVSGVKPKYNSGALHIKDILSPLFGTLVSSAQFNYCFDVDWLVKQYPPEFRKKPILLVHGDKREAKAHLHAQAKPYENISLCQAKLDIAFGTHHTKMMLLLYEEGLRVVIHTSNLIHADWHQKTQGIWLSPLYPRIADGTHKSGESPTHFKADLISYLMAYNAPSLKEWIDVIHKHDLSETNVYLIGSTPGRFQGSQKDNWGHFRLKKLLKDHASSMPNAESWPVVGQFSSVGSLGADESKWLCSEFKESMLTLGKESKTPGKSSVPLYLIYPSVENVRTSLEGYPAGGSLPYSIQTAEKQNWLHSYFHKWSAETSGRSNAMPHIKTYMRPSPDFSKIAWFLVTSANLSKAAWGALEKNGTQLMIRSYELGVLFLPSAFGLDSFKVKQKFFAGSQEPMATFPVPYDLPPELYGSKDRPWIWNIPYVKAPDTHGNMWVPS
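Tdp1 1 nM final; 15 min RT w/ cpd; substrate 15 nM, 5 min; beads 10 ug/ml, 10 min; AlphaScreen read. Neg ctrl: no enzyme.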
DT40 TDP1 no CPT: qHTS for Inhibitors of human tyrosyl-DNA phosphodiesterase 1 (TDP1): qHTS in cells in absence of CPT. DT40 Tdp1-/- hTDP1 cells, no CPT, ATP luminescence, 48 h. Potency, µM (highest dose often 46.2 µM), without a hit: at the top dose activity change, negative = growth inhibition, most hits filed as inhibitors. hit rate 15% among 420,000. AID 686978, 2013; also: potency is read from the fitted curve at half-maximal effect; % is scaled to controls: 0 for no effect and ±100 for the full control effect; nearly all actives have a fitted effect of over 55% in size
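Stably hTDP1-transfected Tdp1-null chicken DT40 cells were treated with library compounds minus camptothecin and grown for at least 48 hr at 37 °C, after which cellular ATP was quantified by luminescence.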
* = called active by the depositor; ? = inconclusive; · = no result shown; [ ] = another dose, or the depositor's remark. Most compounds without a hit are left out; they make up all but 18% or so of the library. Unless noted, calls follow the shape of the dose curve; as a rule, active = well fitted curve in the direction sought with a large enough effect; inconclusive = small, poorly fitted or top-dose-only effect, or another doubt; inactive = no such curve, though single readings can be large; an effect the other way counts as inactive or inconclusive.

SMILES	TDP1 cell CPT	IL1B secr inh	HepG2 viability	TGFb inhibitor	TDP1 block	DT40 TDP1 no CPT
OC[C@@H]1CN(Cc2ccc(-c3ccccc3)cc2)C[C@H](n2cnc3c(N4CCOCC4)ncnc32)O1	?	-27.1	-27.9%	?	·	?
O=C(Cn1cc(S(=O)(=O)N2CCN(c3ccccc3F)CC2)c2ccccc2c1=O)Nc1cccc(C(F)(F)F)c1	?	·	-30.0%	?	-2.1%[12.3 µM]	?
CC(=O)c1c(C)[nH]c(C(=O)Nc2cccc(C#N)c2)c1C	-20.5%	-3.7	-14.0%	-16.6%	7.8%	16.4µM*
CCOc1ccc(N=c2oc3cc(O)ccc3cc2C(=O)NCC2CCCO2)cc1 (stereo not given)	-8.4%	-9.6	7.6%	4.9%	4.7%	-3.8%
Cc1c(C(=O)N2CCCCC2)sc(NC(=O)C23CC4CC(CC(C4)C2)C3)c1C#N	?	-8.0	-3.1%	-12.5%	·	18.4µM*
COc1ccccc1CNCc1ccc2c(c1)OCO2	-16.9%	-21.5	-16.2%	-18.1%	·	?
CCCOc1ccc(C(=O)NNC(=S)NC(=O)CC)cc1	4.61µM*	55.1	-10.0%	-23.1%	9.0%	2.59µM*
CC1CCN(C(=O)CSc2c3c(nc4ccc(Cl)cc24)CCCC3)CC1	20.6µM*	·	-29.4%	15.8µM*	2.3%	16.4µM*
Cc1cc(=O)[nH]c(N/N=C/c2c[nH]c3ccccc23)n1	?	14.2	-15.7%	5.1%	?	?
CC(=O)NCC1CCCN(Cc2cn(-c3ccccc3F)nc2-c2cc(C)sc2C)C1 (stereo not given)	?	-56.4*	-0.5%	5.1%	2.6%	-23.2%
C[C@@H]1CN([C@@H](C)CO)C(=O)CCCn2nncc2CO[C@@H]1CN(C)C(=O)Nc1cccc(Oc2ccccn2)c1	-0.7%	0.9	-0.4%	11.4%	·	-4.4%
Cc1ccc(S(=O)(=O)N2CCN(c3cc4c(cc3[N+](=O)[O-])n(C)c(=O)n4C)CC2)cc1	?	-27.3	-15.6%	?	3.1%	16.4µM*
COc1cnc(-c2ccccn2)nc1NC(C)C	0.13µM*	104.4	-7.7%	-22.4%	5.9%	0.0461µM*
O=C(Cc1ccccc1)Nc1nc(-c2cccc([N+](=O)[O-])c2)cs1	-19.3%	-14.4	-3.7%	1.8%	4.1%	?
CCN(Cc1ccccc1)C(=O)Cn1c(=O)oc2cc(S(=O)(=O)N3CCCCCC3)ccc21	16.4µM*	·	-18.4%	·	7.6%	14.6µM*
COc1ccc(-n2c(=O)c3sc4ccccc4c3n(CC(=O)NCc3ccccc3)c2=O)cc1	?	·	-0.1%	-0.9%	3.8%	?
CC1=C(C(=O)OC2CCCC2)C(c2c(F)cccc2Cl)CC(=O)N1 (stereo not given)	?	·	-2.5%	?	2.5%	14.6µM*
CC(C)Cn1cnc2c1c(=O)[nH]c(=O)n2Cc1ccccc1	-7.7%	0.5	0.6%	15.2%	·	-15.9%
COc1ccccc1NC(=O)c1ccccc1C(=O)Nc1ccccc1OC	?	-67.3*	4.0%	28.2%	4.4%[56.1 µM]	?
C=C1C(=O)[C@]23C[C@H]1CCC2[C@]1(C)C(=O)CC[C@@](C)(C(=O)O)C1C[C@@H]3O (stereo not given in full)	2.91µM*	-109.1*	-86.9%	?	·	3.66µM*

Screens from PubChem BioAssay.
